Columns and labels:
Format in all cases: functional
[1] = target: Solute carrier family 2, facilitated glucose transporter member 1 (Homo sapiens) (UniProt P11166); test: ST_JUDE_LEISH: Cytotoxicity at 2uM final concentration against transgenic Leishmania Mexicana promastigotes LmGLUT1 that are glucose transport deficient and complemented with the human glucose transporter GLUT1. Activity is measured by DNA content using SYBR green in vitro
[2] = target: Hexose transporter 1 (Plasmodium falciparum) (UniProt O97467); test: ST_JUDE_LEISH: Cytotoxicity at 2uM final concentration against transgenic Leishmania Mexicana promastigotes LmPfHT that are glucose transport deficient and complemented with the Plasmodium falciparum hexose transporter. Activity is measured by DNA content using SYBR green in vitro
[3] = target: Glucose transporter (Leishmania mexicana) (UniProt O61059); test: ST_JUDE_LEISH: Cytotoxicity at 2uM final concentration against transgenic Leishmania Mexicana promastigotes LmGT2 that are glucose transport deficient and complemented with the L. Mexicana glucose transporter 2. Activity is measured by DNA content using SYBR green in vitro

Solute carrier family 2, facilitated glucose transporter member 1 (Homo sapiens), sequence (P11166 whole entry): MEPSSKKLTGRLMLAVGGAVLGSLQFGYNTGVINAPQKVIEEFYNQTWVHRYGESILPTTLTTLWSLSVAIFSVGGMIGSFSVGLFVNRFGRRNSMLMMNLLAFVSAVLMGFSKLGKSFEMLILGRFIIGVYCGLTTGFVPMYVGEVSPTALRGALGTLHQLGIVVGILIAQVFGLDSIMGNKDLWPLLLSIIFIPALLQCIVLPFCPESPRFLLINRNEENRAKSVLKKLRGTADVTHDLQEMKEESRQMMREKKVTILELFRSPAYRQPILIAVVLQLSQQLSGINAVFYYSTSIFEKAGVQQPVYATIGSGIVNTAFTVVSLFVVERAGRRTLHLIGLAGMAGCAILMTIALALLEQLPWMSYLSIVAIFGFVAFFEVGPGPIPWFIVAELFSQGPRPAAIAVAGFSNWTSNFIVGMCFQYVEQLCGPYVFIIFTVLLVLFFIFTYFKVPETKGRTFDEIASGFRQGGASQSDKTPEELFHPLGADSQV

Compound | inhibition [1] | inhibition [2] | inhibition [3]
COc1c(C2CCN(CCN3CCC(NC(=O)c4ccc(-c5ccc(C(F)(F)F)cc5)cc4)CC3)CC2)ccc2c1CCCC2 | 0.78% | 1.26% | 0.67%
O=C(/C=C/c1ccc(Cl)c(Cl)c1)NCCCCCCN1CCCN(C(=O)Nc2cccc(C(F)(F)F)c2)CC1 | 5.59% | 4.35% | 0.59%
COc1ccc(CCN(Cc2cccs2)C(=O)c2cc3sccc3n2C)cc1OC | 0.3% | 0.45% | 0.18%
COC(=O)c1cc(OC)c(OC)cc1NC(=O)NC12CC3CC(CC(C3)C1)C2 | 4.1% | 2.13% | 1.18%
COc1ccc(-c2cccc(NC(=O)c3cccc(C#N)c3)c2)cc1CN1CCC(O)CC1 | 3.79% | 3.97% | 4.2%
Cc1ncccc1C(=O)Nc1cccc(-c2cccc(-c3nc4cccc(C)c4[nH]3)c2)c1 | 0.36% | 1.44% | 1.05%
c1cc(CN2CCN(CCN3CCOCC3)CC2)cc(-c2cccc(-c3nc4ccccc4[nH]3)c2)c1 | -0.34% | -0.24% | -1.97%
COc1ccccc1-c1nc2nc(N)nc(N)c2nc1-c1ccccc1OC | 0.82% | 1.25% | 1.01%
CN1CCC(NCc2cccc(-c3ccc(S(=O)(=O)NCCN4CCCC4)c(F)c3)c2)CC1 | -1.49% | -0.62% | -0.34%
CCOc1ccc(Cc2c(C)nc3nc(N)nc(N)c3c2C)cc1 | 29.1% | 41.5% | 26%
FC(F)(F)c1cccc(Nc2nc3ccccc3nc2Nc2cccc(C(F)(F)F)c2)c1 | -0.24% | 0.5% | 0.85%
COc1ccc2c(c1)CCN(CCN1CCC(CNC(=O)c3ccc(-c4ccc(C#N)cc4)cc3)CC1)C2 | -0.11% | 1.19% | 2.22%
c1cc(CN2CCN(CCN3CCOCC3)CC2)cc(-c2csc(-c3nc4ccccc4[nH]3)c2)c1 | 5.51% | 5.16% | 4.63%
O=C(NCCCCN1CCN(CC=Cc2ccccc2)CC1)c1ccc(NC(=O)c2cc(Cl)cc(Cl)c2)cc1 | -0.99% | -0.05% | -0.79%
CC(C)CCNc1nc(NCc2ccccc2)c2cc(O)ccc2n1 | 5.89% | 5.74% | 1.03%
O=C(NC1CCC1)C1CCN(C(c2ccccc2)c2cc(F)cc(F)c2)CC1 (configuration not stated) | 6.73% | 7.32% | 6.61%
CCCn1cc2c(ccc3nc(N)nc(N)c32)n1 | 0.63% | 0.8% | 0.23%
CCOc1cc(C(=O)NCc2cccc(C(F)(F)F)c2)ccc1-c1nc2cc(Cl)ccc2[nH]1 | 2.15% | 2.24% | 1.82%
CC1(C)CC2CC(C)(CN2C(=O)c2cc(C(C)(C)C)nn2Cc2ccccc2)C1 (configuration not stated) | 7.67% | 7.75% | 5.94%
Cc1cccc2nc(-c3ccc(-c4ccc(CN5CCN(CCO)CC5)cc4)cc3)[nH]c12 | 25.5% | 31.3% | 17.5%
O=C(Nc1cn(-c2ccc(OCc3cccc(F)c3)c(Cl)c2)c2ncncc12)c1ccncc1 | 1.53% | 1.05% | 2.96%
COc1ccc(-c2nc3cccnc3n2CC(=O)Nc2c(C)cc(C)cc2C)c(OC)c1 | -0.28% | -1.73% | 1.82%
CN(C)c1cc2c(Nc3ccc4nc(Cc5ccccc5)[nH]c4c3)ncnc2cn1 | 4.02% | 5.87% | 2.46%

Compound | inhibition [1] | inhibition [2] | inhibition [3]
COC(=O)c1c(C#N)c(OC)cc(O)c1CSC[C@H](Nc1nc(-c2ccc([N+](=O)[O-])cc2)cs1)C(=O)NCCN1CCCCC1 | -1.73% | 0.29% | -0.42%
CCCCn1c(=N)c(C(=O)NCc2cccnc2)cc2c(=O)n3cccc(C)c3nc21 | 4.38% | 5.85% | 2.74%
Cc1cc(C(=O)Nc2ccc3c(ccn3C3CCCN(Cc4ccc(C(F)(F)F)cc4F)CC3)c2)no1 (configuration not stated) | -0.37% | 0.5% | -0.5%
N#Cc1cccc(C(=O)Nc2ccc(-c3nc4ccccc4[nH]3)cc2)c1 | 0.28% | -0.34% | -0.95%
CCCN1CCCN(Cc2cccc(NC(=O)c3ccc(-c4ccccc4)cc3)c2)CC1 | 0.74% | 0.03% | -5.12%
O=C(Nc1ccccc1-c1ccccc1)C1CCCN1C(=O)Nc1ccc(Cl)cc1 (configuration not stated) | -0.38% | -0.89% | -2.33%
Oc1ccc(-c2cc(-c3ccc(O)cc3)nc(-c3ccccc3)n2)cc1 | 2.51% | 1.53% | 0.82%
CC(C)[C@H]1CC[C@H](C)C[C@@H]1OC(=O)N[C@@H](Cc1ccc(O)cc1)C(=O)NC1CCN(Cc2ccc(OCCCN(C)C)cc2)C1 (some centres not stated) | 5.09% | 3.96% | 3.06%
Cc1cc2cc(/C=C/C(=O)NC3CCC(CCN4CCc5ccc(C#N)cc5CC4)CC3)ccc2[nH]1 (configuration not stated) | 9.08% | 7.95% | 8.66%
CN(CCCNc1ccc(C(=O)Nc2ccc(C(F)(F)F)cc2)cc1[N+](=O)[O-])Cc1ccccc1 | 1.17% | -0.19% | -3.45%
O=C(Cc1ccc(Cl)cc1)Nc1cc(Cl)ccc1Cn1cnc(N2CCNCC2)cc1=O | 3.22% | -0.28% | 2.2%
COC(=O)c1cc(C(O)CNC(C)CCCc2ccccc2)ccc1O (configuration not stated) | 0.96% | -0.05% | -0.85%
NC1=NC(c2ccccc2)(c2ccccc2)C(=O)N1Cc1ccccc1Br | 7.09% | 4.75% | 6.62%
O=C(/C=C/c1ccc(Cl)c(Cl)c1)NCCCCCN1CCC(CCCNC(=O)Nc2ccc(C(F)(F)F)cc2)CC1 | -1.43% | -2.93% | -1.92%
CCCC(=O)Nc1ccc(OCCCN(Cc2ccccc2C(F)(F)F)c2ccc(C#N)c(C(F)(F)F)c2)cc1 | 3.53% | 4.53% | 4.55%
COc1ccc(F)cc1-c1ccccc1CNC(=O)c1cnn(-c2ccc([N+](=O)[O-])cc2)c1C(F)(F)F | 2.16% | 2.84% | 4.07%
O=C(Nc1ccc2[nH]c(-c3ccccc3)nc2c1)c1cc(-c2ccc3c(c2)OCCO3)n[nH]1 | 12.2% | 11.6% | 11.4%
CN(C)CCNCc1nc(-c2ccc3c(Nc4ccc(Oc5ccccc5)cc4)ccnc3c2)cs1 | -2.05% | 1.8% | 5.9%
CS(=O)(=O)c1cccc(-c2cnc3[nH]cc(-c4cccc(CCN)c4)c3c2)c1 | 4.65% | 3.48% | 8.44%
CN1CCN(c2ccnc3ccc(NC(=O)Cc4ccc(OCc5ccccc5)cc4)cc23)CC1 | 7.43% | 7.76% | 8.79%
COc1ccc(-c2ccccc2OCCCNc2nc(NCCc3ccc(O)cc3)nc(N3CCNCC3)n2)cc1 | 1.12% | 3.49% | 2.75%
COc1ccc(Nc2ncc3c(-c4cccc(NC(=O)CC(C)C)c4)c[nH]c3n2)cc1OC | 7.31% | 8.48% | 6.64%
COc1ccc2ccccc2c1CCCCN1CCN(CC(c2ccc(F)cc2)N2CCN(C(C)C)CC2)CC1 (configuration not stated) | 17.9% | 9.64% | 12.3%

Compound | inhibition [1] | inhibition [2] | inhibition [3]
CC(C)(C)OC(=O)/C=C(\C(=O)OCc1ccc([N+](=O)[O-])cc1)c1csc(NC(c2ccccc2)(c2ccccc2)c2ccccc2)n1 | 4.04% | 4.55% | 3.64%
N#Cc1ccc(N2CCN(Cc3cccc(-c4ccc(-c5nc6cc(C(F)(F)F)ccc6[nH]5)cc4)c3)CC2)nc1 | 4.01% | 6.49% | 0.17%
Cc1cc(-c2ccc3occ(CCN)c3c2)cnc1N | 1.36% | 0.86% | 1.13%
O=c1[nH]ccc2nc(N[C@@H]3CCCNC3)nc(Nc3ccc(S(=O)(=O)N4CCOCC4)cc3)c12 | 0.92% | 2.1% | -0.68%
CN1CCC(C(=O)Nc2cccc(-c3ccc(-c4nc5cc(F)ccc5[nH]4)cc3)c2)CC1 | 8.64% | 10.3% | 9.64%
COc1ccc2nccc([C@@H](O)CN3CCC(NC(=O)CCC(=O)c4cc(C(C)(C)C)ccc4OC)CC3)c2c1 | 5.04% | 4.7% | 1.95%
O=C(CCCCCNC(=O)c1ccc(O)c(-c2ccc(Cl)c(Cl)c2)c1)NCCc1ccc(Cl)c(Cl)c1 | -0.22% | 0.09% | 0.33%
O=C1CCCN1CCCNCc1cccc(-c2cccc(-c3nc4cc(C(F)(F)F)ccc4[nH]3)c2)c1 | 4.47% | 3.94% | 4.37%
O=C(/C=C/c1ccc(-c2nc3cc(F)c(F)cc3[nH]2)cc1)NCc1ccc(Cl)c(Cl)c1 | 4.53% | 4.32% | 1.96%
O=C(NCc1ccc(Cl)cc1)c1ccc(CN2CCCN(CC3CCCCC3)CC2)cc1 | 4.46% | 5.73% | 5.25%
O=C(Nc1ccc(-c2nc3ccccc3[nH]2)cc1)c1cccc(S(=O)(=O)N2CCCC2)c1 | 6.3% | 2.8% | 5.05%
Cc1cccc2nc(-c3ccc(-c4ccc(NC(=O)NCc5ccccc5)cc4)s3)[nH]c12 | 3.85% | 4.61% | 1.02%
Cc1n[nH]c2ccc(-c3cc(OC[C@@H](N)Cc4ccccc4)cnc3-c3cc4ccccc4s3)cc12 | 8.58% | 3.69% | 2.02%
NCc1ccc(-c2ccccc2CNC2CCN(Cc3ccccc3)CC2)cc1 | 2.4% | 2.46% | 1.44%
COc1ccccc1-c1cccc(CNC2CCN(CC3Cn4c(=O)ccc5ccc(F)c3c54)CC2)c1 (configuration not stated) | 15% | 31.3% | 54.7%
Cn1ccnc1CNC(=O)c1ccc(-c2cccc(-c3nc4cc(F)ccc4[nH]3)c2)cc1 | -2.64% | 0.96% | 1.38%
N#Cc1cc(C(=O)c2cc(Cl)ccc2O)cn(-c2cccc(C(F)(F)F)c2)c1=O | 8.27% | 7.71% | 5.33%
CCOC(=O)N(C)/N=C/[C@H](CCc1ccccc1)NC(=O)[C@H](CC(C)C)NC(=O)c1cc2cccc(OC)c2o1 | 5.68% | 3.47% | 5.24%
Cc1cccc2c(CON3C(N)=NC(N)=NC3(C)C)cccc12 | 0.73% | 1.67% | 1.51%
CC(=O)c1cc(N2CCCC2)ccc1N | 2.5% | 2.6% | 2.09%
CC1(C)N=C(N)N=C(N)N1OCCCOc1cccc(C(=O)O)c1 | 5.03% | 5.61% | 3.22%
COc1ccc(-c2ccc(NC(=O)c3ccc(C#N)cc3)c(F)c2)cc1CN(C)CCN(C)C | 0.85% | -0.56% | 0.45%
CC(=O)N1N=C(c2[nH]c3ccc(Br)cc3c2C)OC1c1ccccc1 (configuration not stated) | 4.69% | 4.06% | 3.6%

From ChEMBL document CHEMBL3433997, “St. Jude Leishmania screening dataset” (2016)
